Measured values reported in ChEMBL document CHEMBL3433997, “St. Jude Leishmania screening dataset” (2016).

Target: Glucose transporter (Leishmania mexicana) (UniProt O61059)
Test: ST_JUDE_LEISH: Cytotoxicity at 2uM final concentration against transgenic Leishmania Mexicana promastigotes LmGT2 that are glucose transport deficient and complemented with the L. Mexicana glucose transporter 2. Activity is measured by DNA content using SYBR green in vitro
Type: functional

| Compound | inhibition |
| --- | --- |
| Cc1ccc(-n2ncc(C(=O)Nc3cc(Cl)cc(Cl)c3)c2C2CCNCC2)cc1C | -0.12% |
| O=C(Nc1cccc(CN2CCN(Cc3ccc(O)cc3)CC2)c1)c1ccc(Cl)c(Cl)c1 | 2.47% |
| O=C(Nc1ccc(Br)c(Cl)c1)c1cc([N+](=O)[O-])cc2cn[nH]c12 | 1.08% |
| OCCN1CCN(Cc2cccc(-c3ccc(-c4nc5cc(C(F)(F)F)ccc5[nH]4)cc3)c2)CC1 | 2.62% |
| Cc1cccc2nc(-c3ccc(-c4ccc(CNCCN5CCNCC5)cc4)s3)[nH]c12 | 3.22% |
| c1ccc(-n2ncc(CNCc3ccc(-c4ccc(-c5nc6ccccc6[nH]5)s4)cc3)n2)cc1 | 0.43% |
| CN(C)CCc1coc2ccc(C(=O)Nc3ccc(-c4ccc(O)cc4)cc3)cc12 | 2.77% |
| CN1CCC=C(C(=O)NCC(C)(C)c2nc(-c3ccc(Cl)c(O)c3)c(-c3ccncc3)[nH]2)C1 | 7.7% |
| COc1cc([N+](=O)[O-])ccc1NC(=O)Nc1ccc(OC(F)(F)F)cc1 | -2.01% |
| CC(C)Oc1cc2c(cc1NS(=O)(=O)c1ccc(-c3ccc(Cl)cc3)cc1)CCN(C)CC2 | 4.31% |
| O=C(NCCCCN1CCC(c2ccc3ccccc3c2)CC1)c1ccc(NC(=O)c2ccc(Cl)cc2)cc1 | 4.1% |
| CC(=O)N[C@H](C(=O)Nc1cccc(-c2ccc(-c3nc4cccc(C)c4[nH]3)s2)c1)C(C)C | 2.08% |
| CCc1c[nH]c2c(N3CCCCC3=O)cc(C(=O)N[C@@H](Cc3ccccc3)[C@H](O)CNCc3cccc(OC)c3)cc12 | 0.87% |
| Nc1c(Cl)cc(C(O)CNCCCCCOCCc2ccc3occc3c2)cc1Cl (stereo not given) | 1.96% |
| COc1ccc2nccc([C@@H](O)CN3CCC(NCCOc4ccccc4C#N)CC3)c2c1 | 6.46% |
| Cc1cccc2nc(-c3ccc(-c4cccc(CNCCc5ccncc5)c4)s3)[nH]c12 | 2.73% |
| Cc1c(C)n(C2CCCC2)c2ncnc(OC3CCN(CC(=O)NC4CC4)CC3)c12 | 7.75% |
| CCOC(=O)c1nc(-c2ccccc2)[nH]c1NC(=S)NC1CCCCC1 | -6.59% |
| CCNc1cc(C(=O)N[C@@H](Cc2ccccc2)[C@H](O)CNC2(CC(C)C)CC2)cc(N2CCCCS2(=O)=O)c1 | -0.34% |
| COc1cc2nc(N(C)Cc3cccc(I)c3)nc(N)c2cc1OC | 1.56% |

| Compound | inhibition |
| --- | --- |
| COc1ccccc1Cn1ccnc1SCC(=O)Nc1cccc(C(F)(F)F)c1 | -0.75% |
| O=C(NC1CCN(CCC[C@]2(c3ccc(Cl)c(Cl)c3)CCCN(C(=O)c3ccccc3)C2)CC1)c1ccc(F)cc1 | 2.74% |
| COc1ccc2ncc(Cl)c([C@@H](O)CN3CCC(NCc4cc5c(cn4)OCCO5)CC3)c2c1 | 1.19% |
| Cc1noc(-c2ccc3c(c2)CCN(CCC2CCC(NC(=O)/C=C/c4cccc(Cl)c4)CC2)CC3)n1 (stereo not given) | 0.68% |
| Cc1cc(N)cc2nc(-c3ccc(N)cc3)[nH]c12 | 1.68% |
| COc1ccc(-c2cncc(-c3ccc(OC)c(OC)c3)n2)cc1OC | 3.88% |
| O=C(Nc1ccc(-c2ccc(-c3nc4cc(C(F)(F)F)ccc4[nH]3)s2)cc1)c1ccoc1 | -1.02% |
| Cn1cc(Br)c(-c2cccc(Nc3ccnc4cc(-c5nccs5)ccc34)c2)n1 | 4.06% |
| N=C(NCCCCC1CCCCC1)c1cccc(C(=N)NCCCCC2CCCCC2)n1 | 0.14% |
| NC(=O)c1ccc(C(=O)Nc2cccc(-c3cccc(-c4nc5cc(C(F)(F)F)ccc5[nH]4)c3)c2)cc1 | 2.11% |
| c1ccc(Oc2ccc(Nc3ccnc4cc(-c5csc(CNCCN6CCOCC6)n5)ccc34)cc2)cc1 | -0.68% |
| COc1cccc(C=NNc2cc(C)nc3c(OC)cccc23)c1 | 0.35% |
| COc1ccc2nccc([C@@H](O)CN3CCC(NC(=O)C(c4ccsc4)N4CCN(c5ccccc5OC)CC4)CC3)c2c1 (stereo not given in full) | 0.49% |
| COc1ccc(Cc2c(Cl)nc3nc(N)nc(N)c3c2C)cc1 | 8.71% |
| Oc1ccc2[nH]c(-c3cccc(F)c3)nc2c1CN1CCC(O)(c2ccccc2)CC1 | 1.7% |
| CC(C)CC1c2[nH]c3ccccc3c(=O)c2CN1C(=O)OC(C)(C)C (stereo not given) | 1.8% |
| c1ccc2[nH]c(CN(Cc3nc4ccccc4[nH]3)Cc3nc4ccccc4[nH]3)nc2c1 | -0.29% |
| COc1ccccc1C1CCN(CCCCNC(=O)c2ccc(NC(=O)c3ccc(Cl)cc3)cc2)CC1 | 2.05% |
| CCCc1nc2c(N3CC(NC(=O)/C=C/c4ccccc4)C3)cccc2n1C1CC1 | 8.19% |
| CCCCCN1CCC(NS(=O)(=O)c2cccc(C(=O)Nc3ccc(Cl)cc3)c2)CC1 | 2.4% |
